Assay outcomes (PubChem BioAssay)
TRHR enhancer-1: allosterically enhances the human TRH receptor; P34981; TRHR cells, fluo-8 calcium fluorescence, EC20 TRH enhancement; enhancement, % at 2 µM; 360,000 tested, 0.66% active; AID 493056; in the data active = enhancement above about 30%; note: 0% is about no effect
Target sequence (P34981 whole entry, looked up): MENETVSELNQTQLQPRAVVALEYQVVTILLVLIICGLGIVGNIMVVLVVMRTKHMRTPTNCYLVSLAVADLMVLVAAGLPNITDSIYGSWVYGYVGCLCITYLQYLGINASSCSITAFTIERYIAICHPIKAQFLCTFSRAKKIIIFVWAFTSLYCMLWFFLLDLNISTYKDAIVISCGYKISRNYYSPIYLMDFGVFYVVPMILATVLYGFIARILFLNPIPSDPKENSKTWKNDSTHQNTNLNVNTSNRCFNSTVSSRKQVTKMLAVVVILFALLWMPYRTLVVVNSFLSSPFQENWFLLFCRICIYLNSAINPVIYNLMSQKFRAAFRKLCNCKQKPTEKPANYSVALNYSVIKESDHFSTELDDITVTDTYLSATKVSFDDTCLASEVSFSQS
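Enhancer read-out: after compound pinning and an initial kinetic agonist-mode read, an EC20 of TRH (10 nM final) was injected and fluo-8 calcium signal (Ex 480/Em 530) followed at 1 s/cycle for 100 cycles in TRHR-expressing cells.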
D1 potentiator: potentiators of human D1 dopamine receptor. AID 504651. HEK293 TREx D1 cells, calcium flux, dopamine EC20 potentiation. potentiation, % at 10 µM. P21728. 360,000 tested, 0.036% active; in the data active = potentiation above about 30%; note: 0% is about no effect
D1 agonist: activates the human D1 dopamine receptor. P21728. HEK293 T-REx D1 cells, calcium flux, agonist mode. activation, % at 2 µM. 360,000 tested, 1% active; in the data active = activation above about 30%; note: 0% is about no effect
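Inducible HEK293 T-REx D1 cells, force-coupled to calcium signalling, were plated at 4000 cells/well with tetracycline and held overnight at 30 C. After no-wash calcium dye loading, compound-evoked calcium rise over 180 s flagged agonists.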
D1 antagonist: human D1 dopamine receptor antagonism | 360,000 tested, 3.2% active | HEK293 TREx D1 cells, calcium flux, dopamine EC80; active compounds read low | AID 504652 | activity change, negative = inhibition, % at 10 µM; in the data active = activity change below about -30%; note: % is set by controls: 0 for no effect and ±100 for the full control effect
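Using tetracycline-induced force-coupled D1 Hek293 cells and a calcium dye, signals were followed for 180 s after compound, then for 180 s after EC80 dopamine, to detect inhibitors.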
TRHR agonist-1: activates the human TRH receptor; 360,000 tested, 0.18% active; TRHR cells, calcium flux fluo-8, FDSS agonist mode; activation, % at 2 µM; P34981; AID 493084; in the data active = activation above about 30%; note: 0% is about no effect
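TRHR-expressing cells, plated overnight in medium with 10% serum, were loaded with fluo-8 calcium dye at room temperature. After a 10 s baseline, library compound was pin-added and calcium release was recorded kinetically (ex 480/em 530) as agonist response.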
TRHR enhancer-2: confirmation of human TRH receptor allosteric enhancers; 970 tested, under 10 active; TRH receptor cell assay, enhancer confirmation qHTS; activity change, negative = inhibition, % at 46.1 µM; AID 493076; shares compounds with TRHR enhancer-1;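 note: compound effect scored on response to added TRH at EC20 of 10 nM; 0% is about no effect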
TRHR agonist-2: human TRH receptor agonism confirmation; shares compounds with TRHR enhancer-1; TRHR-expressing cells, agonist activation read-out; Potency, µM (titrated, usually from 46.1 µM), without a hit: at the top dose activation, usual class: activators; 970 tested, 8% active; AID 493078; note: potency is the fitted concentration of half-maximal effect; 0% is about no effect; nearly all actives have a fitted effect of over 75% in size
An asterisk follows results filed as active; ? = inconclusive; nt = not tested or not shown. The list is not random: actives were taken first. Their share in the collection is about 4.7%. Unless noted, calls come from the whole dose curve; as a rule, active = well fitted curve in the direction sought with a large enough effect; inconclusive = small, poorly fitted or top-dose-only effect, or another doubt; inactive = no such curve, though single readings can be large; an effect the other way counts as inactive or inconclusive.

SMILES | TRHR enhancer-1 | D1 potentiator | D1 agonist | D1 antagonist | TRHR agonist-1 | TRHR enhancer-2 | TRHR agonist-2
COc1ccc(CN(Cc2ccco2)C(=O)COc2ccccc2OC)cc1 | -4.5 | 0.3 | 1.6 | -11.1 | -1.0 | nt | nt
COC(=O)/C(C#N)=C1/C=Cc2ccccc2N1 | 54.5* | -0.3 | -1.8 | -0.5 | -0.3 | -7.0 | ?
CC1CC(C)CN(C(=O)COC(=O)c2ccc(Cl)nc2)C1 (centres undefined) | 45.3* | -5.3 | 0.6 | -18.3 | 0.7 | -1.1 | 0.9%
CCOC(=O)c1c(NC(=O)Cn2c(C)nc3ccccc32)sc2c1CCC2 | 60.1* | -4.1 | 6.4 | 3.2 | -0.8 | -5.3 | 5.5%
CCOC(=O)c1c(NC(=O)COc2cccc(C)c2C)sc2c1CCC(CC)C2 (centres undefined) | 9.9 | -0.3 | -1.0 | -14.9 | 0.2 | nt | nt
CCO[C@H]1OC(C(=O)N2CCN(Cc3ccc4c(c3)OCO4)CC2)=C[C@@H](c2ccc(Br)cc2)[C@@H]1CCCO | 49.3* | -1.6 | 0.3 | -11.3 | -0.3 | -3.4 | 1.1%
CC(=O)NS(=O)(=O)c1ccc(NC(=O)c2ccc(Cl)cc2[N+](=O)[O-])cc1 | 49.6* | -1.0 | 1.9 | -6.7 | 0.2 | -5.5 | 4.8%
CCN(CC)c1ccc(CN2CCC(C(=O)NCc3ccc(C)cc3)CC2)cc1 | 44.8* | -2.5 | 6.6 | -7.4 | -0.4 | 9.2 | 2.2%
Cc1[nH]nc2c1C(c1cnn(C)c1)C(C#N)=C(N)O2 (centres undefined) | 54.8* | -2.2 | 4.1 | -5.0 | 0.6 | -0.5 | -0.6%
Cn1c(N)c(C(=O)COC(=O)CCC2CCCCC2)c(=O)n(C)c1=O | 45.6* | 3.2 | 19.3 | 21.2 | 0.4 | 0.6 | -0.5%
COc1ccc2c(Sc3ccccc3)c(C(=O)NCc3ccc(OC(C)C)cc3)[nH]c2c1 | -1.6 | -1.6 | 1.0 | -3.7 | 0.1 | nt | nt
COc1cccc(SCC2(O)CCN(C(=O)c3ccc(Cl)cc3)CC2)c1 | 58.9* | -1.1 | 3.2 | 0.1 | 0.4 | -5.1 | -0.4%
Cc1cc(-c2nn(-c3ccccc3F)cc2CNCCc2cnc[nH]2)c(C)s1 | 51.1* | -1.7 | 3.0 | -4.8 | -0.4 | -2.5 | 0.6%
CCOc1ccc(NC(=O)CN(Cc2ccccc2)S(=O)(=O)c2ccc3nc(C)sc3c2)cc1 | -1.9 | -5.8 | 1.5 | 0.2 | 1.1 | nt | nt
CCN(CC)C(=O)c1cc2c(=O)c3cc(Cl)ccc3oc2nc1C | 72.6* | -3.8 | 3.5 | -17.8 | -2.0 | -0.1 | -0.7%
O=C(CNCc1ccccc1Cl)Nc1ccc(C(=O)N2CCCCC2)cc1 | 41.3* | -3.0 | 28.1 | -7.5 | -0.8 | 0.3 | -0.6%
CSCCC(NS(=O)(=O)c1ccc2c(c1)oc(=O)n2C)C(=O)NCCc1ccc(C)cc1 (centres undefined) | 3.9 | -3.2 | -0.4 | 15.2 | 0.2 | nt | nt
Cc1cc(C)cc(OCC(O)CN2CCN(Cc3ccc4c(c3)OCO4)CC2)c1 (centres undefined) | 43.7* | -7.3 | 21.6 | -6.7 | 0.1 | -2.0 | -0.7%
CC(C)CCNC(=O)NC(=O)CSc1ccc(S(=O)(=O)N2CCOCC2)cn1 | 63.4* | 3.7 | -0.3 | 13.7 | -1.1 | 13.0 | -0.8%
CCn1cc(C(=O)N2CCN(c3ccc([N+](=O)[O-])cc3)CC2)c(=O)c2ccc(C)nc21 | 46.4* | -1.9 | 2.3 | 8.9 | -1.3 | 15.7 | 1.3%
CCCCn1c(=N)n(CC(O)COc2ccc(C)cc2)c2ccccc21 (centres undefined) | 3.9 | -6.5 | 27.4 | 4.5 | 2.2 | nt | nt
COCCN(C(=O)C1=COCCO1)c1c(N)n(Cc2ccccc2)c(=O)[nH]c1=O | -1.4 | -5.3 | 1.5 | -4.8 | 0.4 | nt | nt
COc1ccc(CCn2c(=N)c(C(=O)NC3CCCC3)cc3c(=O)n4ccccc4nc32)cc1OC | -2.0 | -1.9 | 0.8 | 7.7 | 1.1 | nt | nt
N#Cc1ccccc1NC(=O)C(=O)NCC(c1cccnc1)N1CCN(c2ccccc2)CC1 (centres undefined) | 4.7 | -3.2 | 8.8 | -20.4 | 0.3 | nt | nt
CC1CCc2onc(C(=O)N3CCN(c4ccc(Cl)cc4)CC3)c2C1 (centres undefined) | 7.2 | -4.4 | 4.9 | -1.8 | -0.8 | nt | nt
SMILES | TRHR enhancer-1 | D1 potentiator | D1 agonist | D1 antagonist | TRHR agonist-1 | TRHR enhancer-2 | TRHR agonist-2
O=c1c(S(=O)(=O)c2ccccc2)cn(Cc2ccccc2)c2cc(N3CCCC3)c(F)cc12 | 2.3 | -2.5 | -0.4 | 12.4 | 0.4 | nt | nt
COc1ccccc1Nc1nc(-c2cccs2)cs1 | 44.3* | -5.6 | 0.7 | -24.0 | 1.4 | -4.9 | 4.8%
O=C(Nc1ccc(F)cc1Cl)C1CCN(c2ncnc3c2nc2n3CCCCC2)CC1 | -25.8 | -2.5 | 1.8 | -4.7 | -0.9 | nt | nt
c1ccc(Oc2ccc(-c3ccnc4ncnn34)cc2)cc1 | 48.0* | 0.7 | 2.8 | 1.5 | -1.9 | -6.7 | 0.4%
Fc1ccc(CNc2ncccn2)cc1 | 41.9* | 9.2 | -0.9 | -13.5 | -0.6 | 1.6 | -0.7%
C[C@@H]1C[C@H](O)c2cc(Cl)ccc2N1 | -8.2 | -0.2 | 0.0 | 10.2 | 0.1 | nt | nt
CCOc1cc(/C=N/NC(=O)CSc2nncn2C)ccc1OCC(N)=O | 2.4 | 5.0 | 4.5 | 17.3 | 0.4 | nt | nt
CCOC(=O)c1ccc(N2C(=O)c3n[nH]c(-c4ccco4)c3C2c2ccc(F)cc2)cc1 (centres undefined) | 7.3 | 2.6 | 11.9 | 26.3 | 4.6 | nt | nt
Cc1cccc(N2CCN(C(=O)c3nn(C)c4c3CS(=O)(=O)c3ccccc3-4)CC2C)c1 (centres undefined) | -12.4 | 0.3 | 1.0 | -5.5 | -0.4 | nt | nt
NS(=O)(=O)c1ccc(C(=O)Nc2ccc(-c3nc4cccnc4s3)cc2)cc1 | 44.2* | 8.5 | 0.7 | 12.9 | 0.6 | -8.6 | 0.9%
O=C(O)c1ccc(N/N=C/c2ccc(F)c(F)c2)cc1 | 47.3* | -5.3 | 3.2 | 6.5 | -0.1 | -9.4 | -0.7%
COc1ccc(C(=O)N2CCc3cc4c(cc3C2C)OCCCO4)cc1 (centres undefined) | -6.8 | -1.9 | -0.9 | 1.1 | 1.4 | nt | nt
CCCN1C(=O)/C(=C/c2ccc(N3CCOCC3)cc2)NC1=S | 12.8 | -1.2 | 132.5* | 5.1 | 47.8* | ? | 16.4µM*
O=C(Nc1ccc(Br)cc1F)c1cc(S(=O)(=O)NCc2ccc(F)cc2)ccc1F | 10.3 | -2.3 | -0.9 | -23.1 | 0.3 | nt | nt
O=C(NCCCN1CCCCC1)C1CCC(CNS(=O)(=O)c2cccc3nsnc23)CC1 (centres undefined) | 47.6* | 0.2 | 0.4 | 5.0 | 1.0 | -0.5 | -0.8%
O=C(Nc1ccc(N2CCOCC2)c(Cl)c1)c1cccnc1 | -2.9 | -5.5 | 0.8 | 1.6 | 0.9 | nt | nt
Cc1ccc(NC2=CC(=O)CC(C)(C)C2)cc1F | -1.3 | 0.6 | -0.2 | -18.4 | -0.2 | nt | nt
C[N+]1(CCCCCCC(=O)/C=N/O)CCCCCC1 | 42.8* | -7.3 | 1.8 | 2.7 | 1.6 | -0.6 | -0.8%
Cc1cccc(N2CCN(C(=O)CS(=O)(=O)c3cccc4nsnc34)CC2C)c1 (centres undefined) | -4.4 | -4.2 | 7.6 | 9.0 | 0.3 | nt | nt
